Assay [1] deals with Luciferin 4-monooxygenase (Photinus pyralis) (UniProt P08659). Briefly: Biochemical firefly luciferase enzyme assay for NPC (AID 624030).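 Further: purified P. pyralis luciferase at 10 nM with luciferin and ATP substrate; nearly all actives have a fitted effect of over 70% in size.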 A digest of the protocol: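 Direct inhibition of firefly luciferase enzyme (10 nM final, 50 mM Tris Acetate) assessed by luminescence within 5 minutes. Percent activity scaled between DMSO and PTC124 positive control, with concentration-effect curves classified by fit quality and response.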

Assay [2] has as its system CP266. The assay is described as follows: qHTS profiling for inhibitors of Plasmodium falciparum proliferation (AID 504749). Further: nearly all actives have a fitted effect of over 60% in size. Further: potency means the concentration at half of the fitted maximal effect. Particulars: P. falciparum in erythrocytes, SYBR Green DNA, 72 h; series mostly up to 28.7 µM. An outline of the steps:
(§1)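 Three-day growth assay of blood-stage parasites in erythrocytes (0.3% parasitemia, 2.5% hematocrit) at 37 C, 5% CO2, quantified by SYBR Green DNA staining after overnight detergent lysis.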
(In qHTS, concentration-response curves come from the screen itself.)

Assay [3] has as its system CP268. The description is as above. The note with it: P. falciparum in erythrocytes, SYBR Green DNA, 72 h; series mostly up to 28.7 µM. An outline of the steps:
as §1

The subject of assay [4] is CP269. The assay is described as above. The note with it: P. falciparum in erythrocytes, SYBR Green DNA, 72 h; series mostly up to 28.7 µM. An outline of the steps: as §1
In assay [5] the test system is CP297. Described as above. Particulars: P. falciparum in erythrocytes, SYBR Green DNA, 72 h; series mostly up to 28.7 µM. A digest of the protocol: as §1
For assay [6], the system named is CP305. The description is as above. The note with it: P. falciparum in erythrocytes, SYBR Green DNA, 72 h; series mostly up to 28.7 µM. A digest of the protocol: as §1
In assay [7] the test system is CP325. The assay is described as above. Particulars: P. falciparum in erythrocytes, SYBR Green DNA, 72 h; series mostly up to 28.7 µM. An outline of the steps:
as §1

Assay [8] relates to CP329. Described as above. The note with it: P. falciparum in erythrocytes, SYBR Green DNA, 72 h; series mostly up to 28.7 µM. An outline of the steps:
as §1

The subject of assay [9] is CP335. The description is as above. The note with it: P. falciparum in erythrocytes, SYBR Green DNA, 72 h; series mostly up to 28.7 µM. A digest of the protocol: as §1
Assay [10] relates to DIV14. The description is as above. Particulars: P. falciparum in erythrocytes, SYBR Green DNA, 72 h; series mostly up to 28.7 µM. An outline of the steps: as §1
The subject of assay [11] is ECU. The assay is described as above. Particulars: P. falciparum in erythrocytes, SYBR Green DNA, 72 h; series mostly up to 28.7 µM. A digest of the protocol: as §1
Assay [12] has as its system GB4. Described as above. The note with it: P. falciparum in erythrocytes, SYBR Green DNA, 72 h; series mostly up to 28.7 µM. An outline of the steps:
as §1

In assay [13] the test system is JCK. Described as above. Particulars: P. falciparum in erythrocytes, SYBR Green DNA, 72 h; series mostly up to 28.7 µM. An outline of the steps:
as §1

Assay [14] has as its system P93_24. The assay is described as above. Particulars: P. falciparum in erythrocytes, SYBR Green DNA, 72 h; series mostly up to 28.7 µM. A digest of the protocol:
as §1

Assay [15] deals with PAD. Described as above. The note with it: P. falciparum in erythrocytes, SYBR Green DNA, 72 h; series mostly up to 28.7 µM. A digest of the protocol: as §1
Assay [16] deals with PC15. The assay is described as above. Particulars: P. falciparum in erythrocytes, SYBR Green DNA, 72 h; series mostly up to 28.7 µM. A digest of the protocol: as §1
Assay [17] has as its system PC26. Described as above. The note with it: P. falciparum in erythrocytes, SYBR Green DNA, 72 h; series mostly up to 28.7 µM. A digest of the protocol: as §1
For assay [18], the system named is PC49. The description is as above. Particulars: P. falciparum in erythrocytes, SYBR Green DNA, 72 h; series mostly up to 28.7 µM. An outline of the steps:
as §1

For assay [19], the system named is TAB109. Described as above. Particulars: P. falciparum in erythrocytes, SYBR Green DNA, 72 h; series mostly up to 28.7 µM. A digest of the protocol:
as §1

For assay [20], the system named is TAB113. The description is as above. The note with it: P. falciparum in erythrocytes, SYBR Green DNA, 72 h; series mostly up to 28.7 µM. A digest of the protocol:
as §1

Results filed as inconclusive are left out. The source made the active and inactive calls. The call rests on the fitted dose curve; in most records, active means well fitted inhibition curve with a large enough effect; inconclusive means small, poorly fitted or top-dose-only effect; inactive means flat fitted curve, though single readings scatter.

Luciferin 4-monooxygenase (Photinus pyralis), sequence (P08659 whole entry, looked up): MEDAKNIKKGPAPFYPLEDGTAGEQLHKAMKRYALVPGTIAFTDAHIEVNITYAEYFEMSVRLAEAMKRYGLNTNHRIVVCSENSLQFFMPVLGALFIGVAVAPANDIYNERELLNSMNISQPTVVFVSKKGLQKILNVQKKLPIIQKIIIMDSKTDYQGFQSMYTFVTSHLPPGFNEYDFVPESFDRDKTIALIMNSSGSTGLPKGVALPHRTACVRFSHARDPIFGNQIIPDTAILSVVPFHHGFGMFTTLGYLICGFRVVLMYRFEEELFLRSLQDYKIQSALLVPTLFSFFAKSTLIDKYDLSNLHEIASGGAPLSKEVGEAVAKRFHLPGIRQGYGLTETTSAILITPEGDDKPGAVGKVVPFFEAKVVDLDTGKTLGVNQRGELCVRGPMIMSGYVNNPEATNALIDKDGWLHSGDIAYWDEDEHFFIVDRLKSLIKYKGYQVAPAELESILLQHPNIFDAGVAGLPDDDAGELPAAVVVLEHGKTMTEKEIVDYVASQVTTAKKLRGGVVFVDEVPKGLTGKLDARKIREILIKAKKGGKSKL

As to `CC(c1ncncc1F)[C@](O)(Cn1cncn1)c1ccc(F)cc1F` (stereo not given in full), the Potency result in assay [1], in [2], in assay [3], in [4], in assay [5] and in assay [6] was “inactive” in each case. Besides, the Potency result in assay [7], in assay [8], in [9], in assay [10], in assay [11] and in assay [12] was “inactive” in each case. The Potency result in [13], in assay [14], in [15], in [16], in assay [17] and in assay [18] was “inactive” each time. Moreover, the Potency entry in [19] and in assay [20] was “inactive” throughout.

Turning to `CC[C@@H](C)C(N)C(=O)O` (stereo not given in full), the Potency entry in [1], in [2], in assay [3], in assay [4], in assay [5] and in assay [6] was “inactive” each time. The Potency entry in assay [7], in assay [8], in assay [9], in [10], in [11] and in assay [12] was “inactive” each time. In addition, the Potency result in assay [13], in assay [14], in [15], in [16], in assay [17] and in assay [18] was “inactive” throughout. Further, the Potency entry in [19] and in assay [20] was “inactive” each time.

Consider `Cc1cnc(C(=O)O)cn1`, for which the Potency entry in [1], in [2], in [3], in [4], in [5] and in assay [6] was “inactive” throughout. The Potency entry in [7], in assay [8], in [9], in assay [10], in assay [11] and in assay [12] was “inactive” throughout. Also, the Potency result in assay [13], in [14], in [15], in [16], in [17] and in [18] was “inactive” throughout. The Potency entry in assay [19] and in [20] was “inactive” throughout.

For the compound `OCC1O[C@@H](O[C@@H]2C(CO)OC(O)C(O)C2O)C(O)C(O)C1O` (stereo not given in full), the Potency result in assay [1], in assay [2], in assay [3], in [4], in assay [5] and in [6] was “inactive” in each case. Further, the Potency result in assay [7], in assay [8], in assay [9], in [10], in [11] and in assay [12] was “inactive” each time. Further, the Potency entry in assay [13], in [14], in [15], in [16], in assay [17] and in assay [18] was “inactive” each time. The Potency result in assay [19] and in assay [20] was “inactive” in each case.

Regarding `CO/N=C(/C(=O)N[C@@H]1C(=O)N2C(C(=O)O)=C(C[n+]3ccc(N)n3CCO)CS[C@H]12)c1csc(N)n1`, the Potency result in assay [1], in assay [2], in [3], in assay [4], in assay [5] and in assay [6] was “inactive” throughout. In addition, the Potency result in assay [7], in assay [8], in assay [9], in assay [10], in assay [11] and in assay [12] was “inactive” each time. Besides, the Potency result in assay [13], in assay [14], in assay [15], in [16], in assay [17] and in assay [18] was “inactive” each time. The Potency result in [19] and in [20] was “inactive” throughout.

`CO[C@H]1OC2O[C@@]3(C)CC[C@H]4[C@H](C)CC[C@@H]([C@H]1C)[C@@]24OO3` (stereo not given in full): in assay [1], the Potency entry is “inactive”. Also, the Potency was 67.5 nM (active) in assay [2]; 21.3 nM (active) in [3]; 21.3 nM (active) in [4]; 23.9 nM (active) in assay [5]; 15.1 nM (active) in [6]; 15.1 nM (active) in assay [7]. In addition, the Potency in assay [8] is 60.1 nM (active); in assay [9] it was 23.9 nM (active); in [10], 10.7 nM (active); in assay [11] it was 15.8 nM (active); in assay [12], 13.5 nM (active); in [13], 12.6 µM (active). In addition, the Potency in assay [14] is 10 nM (active); in assay [15], 20 nM (active); in assay [16], 11.2 nM (active); in assay [17], 15.1 nM (active); in [18], 25.1 nM (active); in [19], 12.6 nM (active). In addition, the Potency in [20] was 11.2 nM (active).

Regarding `Cc1ccc(S(=O)(=O)NC(=O)NC(C)Cc2ccccc2)cc1` (stereo not given), the Potency entry in [1], in assay [2], in assay [3], in [4], in [5] and in [6] was “inactive” throughout. Also, the Potency entry in [7], in assay [8], in [9], in assay [10], in assay [11] and in assay [12] was “inactive” throughout. The Potency result in [13], in assay [14], in assay [15], in [16], in assay [17] and in assay [18] was “inactive” throughout. Besides, the Potency entry in [19] and in [20] was “inactive” in each case.

As to `C=C1[C@@H]2CC[C@H](C2)C1(C)C`, the Potency entry in assay [1], in assay [2], in assay [3], in [4], in [5] and in [6] was “inactive” in each case. Also, the Potency entry in [7], in assay [8], in [9], in assay [10], in assay [11] and in [12] was “inactive” in each case. The Potency entry in [13], in [14], in assay [15], in [16], in [17] and in assay [18] was “inactive” each time. For the same compound, the Potency entry in assay [19] and in [20] was “inactive” each time.

Turning to `C[C@@H]1C(SC2Cn3cnc[n+]3C2)=C(C(=O)[O-])N2C(=O)[C@H]([C@@H](C)O)[C@@H]12` (stereo not given in full), the Potency result in assay [1], in [2], in assay [3], in assay [4], in assay [5] and in assay [6] was “inactive” in each case. Further, the Potency entry in [7], in assay [8], in assay [9], in assay [10], in [11] and in assay [12] was “inactive” throughout. The Potency result in [13], in [14], in assay [15], in [16], in [17] and in assay [18] was “inactive” throughout. Further, the Potency entry in assay [19] and in [20] was “inactive” throughout.

In the case of `CNC(=O)C(N)CSC(C)C1=C(C)c2cc3[n-]c(cc4nc(cc5[n-]c(cc1n2)c(C)c5CCC(=O)O)C(CCC(=O)O)=C4C)c(C)c3C(C)SCC(N)C(=O)NC.[Fe+2]` (stereo not given), the Potency entry in assay [1], in assay [2], in assay [3], in assay [4], in assay [5] and in assay [6] was “inactive” throughout. In addition, the Potency entry in assay [7], in [8], in [9], in [10], in [11] and in assay [12] was “inactive” throughout. Besides, the Potency result in assay [13], in assay [14], in assay [15], in [16], in assay [17] and in assay [18] was “inactive” in each case. In addition, the Potency entry in assay [19] and in assay [20] was “inactive” in each case.

`CC12C=CC(=O)C=C1[C@@H](F)CC1C2C(O)CC2(C)C1CC[C@]2(O)C(=O)CO` (stereo not given in full): the Potency entry in [1], in assay [2], in assay [3], in assay [4], in assay [5] and in assay [6] was “inactive” in each case. The Potency entry in assay [7], in assay [8], in assay [9], in assay [10], in assay [11] and in assay [12] was “inactive” in each case. For the same compound, the Potency entry in assay [13], in assay [14], in assay [15], in [16], in assay [17] and in assay [18] was “inactive” each time. Further, the Potency result in assay [19] and in assay [20] was “inactive” in each case.

Regarding `O=c1[nH]c(=O)n(C2C[C@H](O)[C@@H](CO)O2)cc1C(F)(F)F` (stereo not given in full), the Potency result in assay [1], in assay [2], in assay [3], in assay [4], in [5] and in [6] was “inactive” each time. The Potency entry in assay [7], in [8], in assay [9], in assay [10], in assay [11] and in assay [12] was “inactive” each time. Besides, the Potency entry in assay [13], in assay [14], in assay [15], in [16], in assay [17] and in assay [18] was “inactive” in each case. Besides, the Potency result in assay [19] and in assay [20] was “inactive” throughout.
